From PubChem BioAssay come the findings set out here.

Calls of active or inactive are those of the source. Unless noted, the rule behind the calls is not given here.

Assay [1] is described as follows: liver-stage malaria parasite load reduction – cell-based, known kinase inhibitor set, luminescence, hepatoma host viability (AID 624392).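 Note: infected cells incubated roughly two days before readout.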 The settings on record: Plasmodium liver stage in hepatoma cells, luciferase luminescence, concentration not given here; liver cell % of control: measured here: host liver cell viability; parasite % of control: stronger effect = lower value.

Assay [2] can be described thus: altered dexamethasone sensitivity, NF-kB reporter, cell-based, luciferase, IL-1B stimulus (AID 624486).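 For percent of negative control (+Dex): 100% = mean signal of vehicle control wells on the plate.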 The settings on record: IL-1B + dexamethasone, luminescence; percent of negative control (+Dex): actives lie on both sides, concentration not given here; z-score: measured here: IL-1B alone, no Dex.
Assay [3] concerns the target Cellular tumor antigen p53 (Homo sapiens) (UniProt P04637). Briefly: GFP-p53 level modulators in HPV16+ cells – imaging, known kinase inhibitor set, EGFP/DsRed ratio (AID 1053116).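 Note: cells exposed to compounds for 24 h at 37 °C before reading.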 The settings on record: GFP-p53 stability, stronger effect = higher value; EGFP object count: measured here: GFP-p53 positive objects count.
Assay [4] in a line: inducers of IRF3 signaling, differentiated THP-1 – cell-based, PMA-stimulated THP-1, luminescence (AID 1053176). The settings on record: PMA-differentiated THP-1, IRF3 reporter luminescence; stronger effect = higher value.
The nature of assay [5]: Wnt pathway potentiators raising nuclear beta-catenin – imaging, WNT3A-conditioned medium, mouse C2C12, NPC library, primary screen (AID 1117326; in the data active = nuclear beta-catenin stimulation mostly above about 4.2%, no sharp cut-off; inactive = mostly below about 10%). The settings on record: stronger effect = higher value.
Assay [6] can be described thus: stimulators of insulin release from INS-1E, primary screen, cell-based, 5 mM glucose, NPC library (AID 1117329;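 active = compound raises insulin release from rat beta cells at 5 mM glucose, no numeric limit stated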). The settings on record: rat INS-1E insulin secretion, at 10 µM, stronger effect = higher value.
Assay [7] is described as follows: growth inhibition of GSK3B-pretreated HCT116 cells – cell-based, CellTiter-Glo, 0.2 to 20 µM (AID 1117336;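 active = compounds lowering colon cancer cell viability after pretreatment blocking the GSK3B kinase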). The settings on record: HCT116 viability after GSK3B inhibitor, at 20 µM, stronger effect = higher value. Background: ATP-based viability assays read luminescence as a measure of living cells.
The nature of assay [8]: inhibition of endothelial tube formation, primary screen, imaging, VEGF stimulated, CD31 staining, tube area, NPC library (AID 1117340;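 active = compound that reduces growth-factor-driven endothelial tube area in a mixed cell culture, no cutoff stated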). The settings on record: VEGF-stimulated ADSC/ECFC co-culture, at 10 µM, stronger effect = higher value.
Assay [9] can be described thus: GLP1 release stimulators, primary, NCI-H716, NPC library (AID 1117341;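 active = compound raises GLP1 secretion from the human gut endocrine cells, with no numeric limit stated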). The settings on record: NCI-H716 cells, at 10 µM, stronger effect = higher value.
Assay [10] is described as follows: HCT116 colon cancer cell growth inhibition, primary screen, CellTiter-Glo luminescence, NPC library (AID 1117342;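 active = compounds that lower survival of HCT116 colon cancer cells in the luminescence readout, no numeric limit stated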). The settings on record: at 20 µM (top of the series).
Assay [11] can be described thus: reduced SW480 viability measured with CellTiter-Glo, NPC library, primary (AID 1117343;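 active = compounds that lower viability of the colon cancer cells in the luminescence readout, with no numeric limit stated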). The settings on record: CellTiter-Glo luminescence; at 20 µM (top of the series).
The nature of assay [12]: NPC library primary testing for decreased DLD-1 cell viability via CellTiter-Glo (AID 1117346;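 active = compounds that lower survival of DLD-1 colon cancer cells in the luminescence readout, no cutoff given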). The settings on record: DLD-1 viability, CellTiter-Glo luminescence; at 20 µM (top of the series).
The nature of assay [13]: C. elegans survival during P. aeruginosa infection – whole organism (AID 651566).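 Note: tested at 14 µM; sign flipped so higher z means a lower ratio.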 The settings on record: C. elegans killed by P. aeruginosa, survival ratio.
The nature of assay [14]: pro-inflammatory signaling induction in mouse macrophages – cell-based, murine, luminescence (AID 652131). The settings on record: murine macrophage pro-inflammatory reporter, stronger effect = higher value.
Assay [15] is described as follows: MELAS cybrid and Rieske KO viability enhancers – cell-based, MELAS cybrids, Rieske KO mouse fibroblasts, CellTiter-Glo, primary screen (AID 1508586;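 active = mean z-score across replicates of 1.96 or higher in either the MELAS or the Rieske mutant cell line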;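 note: z relative to plate mean and SD of compound and empty wells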). The settings on record: low glucose.
The mark [16] stands for this setting: MELAS cybrid survival, CellTiter-Glo 48 h, stronger effect = higher value.
Setting [17] is: Rieske KO mouse fibroblast survival, CellTiter-Glo 72 h.

Chain of Cellular tumor antigen p53 (Homo sapiens) (P04637 whole entry, looked up): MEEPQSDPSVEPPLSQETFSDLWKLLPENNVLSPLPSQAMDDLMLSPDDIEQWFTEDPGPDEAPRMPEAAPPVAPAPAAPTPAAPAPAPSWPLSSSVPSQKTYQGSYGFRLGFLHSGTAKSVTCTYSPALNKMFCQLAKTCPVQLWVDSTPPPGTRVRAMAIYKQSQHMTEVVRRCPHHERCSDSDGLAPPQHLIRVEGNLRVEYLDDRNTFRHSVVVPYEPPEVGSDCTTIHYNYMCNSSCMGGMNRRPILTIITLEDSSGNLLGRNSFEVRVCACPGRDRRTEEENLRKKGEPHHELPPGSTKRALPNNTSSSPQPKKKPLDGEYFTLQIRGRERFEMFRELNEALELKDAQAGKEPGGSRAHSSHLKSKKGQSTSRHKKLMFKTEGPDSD

For the compound `Cn1cc(C2=C(c3cn(CCCNC(N)=N[N+](=O)[O-])c4ccccc34)C(=O)NC2=O)c2ccccc21`, in assay [1], the liver cell % of control is 106% and the parasite % of control is 62.5% (inactive). In assay [2], the percent of negative control (+Dex) is 102% (inactive) and the z-score is -0.575. In assay [3], the EGFP object count was determined as 2.5 and the EGFP/DsRed ratio is 0.0481 (inactive). Moreover, in assay [4], the fraction signal is 0.0015 (inactive).
Consider `Oc1ccccc1-c1ccccc1`, for which the nuclear beta-catenin stimulation in assay [5] (at 10 µM) is 0.6% (inactive); in assay [5] (stimulation, at 2 µM), -0.1%. Moreover, the insulin secretion stimulation in [6] is -2.4% (inactive). The viability decrease in [7] is -2.35% (inactive). In assay [8], the tube area decrease is -3.5% (inactive). Moreover, in assay [9], the GLP1 secretion stimulation was -1.2% (inactive). Further, the inhibition of viability in assay [10] was -18.2% (inactive). Further, the results for the viability decrease (inhibition) in assay [11] and in assay [12] were 15.3% (inactive) and 8.7% (inactive), respectively.
As to `CCC(C)(C)c1ccc(O)cc1`, the nuclear beta-catenin stimulation in assay [5] (at 10 µM) was 0.6% (inactive); in [5] (stimulation, at 2 µM), -0.2%. In [6], the insulin secretion stimulation was -1% (inactive). Further, the viability decrease in assay [7] is -20.2% (inactive). For the same compound, the tube area decrease in assay [8] was 9.4% (inactive). Further, the GLP1 secretion stimulation in assay [9] is 6.1% (inactive). In addition, the inhibition of viability in [10] is 0.6% (inactive). For the same compound, the viability decrease (inhibition) in [11] was -13% (inactive); in assay [12], -2.4% (inactive).
Take `CC1=C(C(=O)O)N2C(=O)[C@@H](N)[C@H]2SC1`: the nuclear beta-catenin stimulation in [5] (at 10 µM) was -0.8% (inactive); in assay [5] (stimulation, at 2 µM), 0.3%. Also, the insulin secretion stimulation in assay [6] was 0.4% (inactive). In addition, the viability decrease in assay [7] was 9.7% (inactive). Moreover, in assay [8], the tube area decrease is -6.3% (inactive). Moreover, the GLP1 secretion stimulation in [9] is 4.2% (inactive). In addition, in assay [10], the inhibition of viability is 13.3% (inactive). Moreover, the viability decrease (inhibition) was 33.8% (inactive) in assay [11] and 21.2% (inactive) in assay [12].
In assay [1], `CNC(=O)Oc1cc(C)c(/C=C/c2cncc(C(=O)NC)c2)c(C)c1` yielded a liver cell % of control of 111%. Further, in [1], the parasite % of control was 110% (inactive). Besides, the percent of negative control (+Dex) in [2] was 107% (inactive). Further, the z-score in assay [2] is 1.96; in assay [13], -0.2 (inactive); in [14], -0.101 (inactive); in assay [15] (setting [16]), -0.555 (inactive); in assay [15] (setting [17]), 0.0985. Further, the EGFP object count in assay [3] worked out at 1. Besides, in assay [3], the EGFP/DsRed ratio is 0.0984 (inactive). Also, the fraction signal in [4] was -0.0105 (inactive).
On to `Nc1ccc(Cl)cc1C(=O)c1ccccc1F`, for which the nuclear beta-catenin stimulation in assay [5] (at 10 µM) was 2.3% (inactive); in assay [5] (stimulation, at 2 µM), 4.2%. In addition, in assay [6], the insulin secretion stimulation was 5% (inactive). For the same compound, the viability decrease in assay [7] was 23.5% (inactive). For the same compound, the tube area decrease in assay [8] is 25.4% (inactive). Besides, the GLP1 secretion stimulation in assay [9] is 21.1% (active). Further, the inhibition of viability in [10] was 44.6% (inactive). The results for the viability decrease (inhibition) in assay [11] and in [12] were 61.9% (active) and 12.8% (inactive), respectively.
Consider `Nc1ccccc1`, for which the nuclear beta-catenin stimulation is 0.6% (inactive) in assay [5] (at 10 µM) and 2% in assay [5] (stimulation, at 2 µM). In addition, in assay [6], the insulin secretion stimulation is -2.4% (inactive). The viability decrease in assay [7] is 4.9% (inactive). The tube area decrease in assay [8] was -9.5% (inactive). The GLP1 secretion stimulation in assay [9] is 1.1% (inactive). Besides, the inhibition of viability in [10] was -9.9% (inactive). In addition, the viability decrease (inhibition) in assay [11] was 59.6% (active); in [12], 26.8% (inactive).
`C1CCC(NC2CCCCC2)CC1`: the nuclear beta-catenin stimulation is 1.5% (inactive) in assay [5] (at 10 µM) and 2% in [5] (stimulation, at 2 µM). Further, the insulin secretion stimulation in [6] was 1.3% (inactive). For the same compound, the viability decrease in assay [7] is -4.15% (inactive). Besides, in assay [8], the tube area decrease is -1.6% (inactive). In addition, the GLP1 secretion stimulation in assay [9] is 0.1% (inactive). In addition, the inhibition of viability in assay [10] is 7.9% (inactive). For the same compound, the viability decrease (inhibition) in assay [11] is -22% (inactive); in assay [12], -4.45% (inactive).
`O=C(NC1NNC2NNC(c3cccnc3)CC21)C1CC1` (configuration not stated) registered a liver cell % of control in assay [1] of 79.6%. In assay [1], the parasite % of control is 32.1% (inactive). The percent of negative control (+Dex) in assay [2] is 166% (active). Also, the z-score in assay [2] was -0.58; in [13], -1.13 (inactive); in assay [14], 4.01 (inactive); in assay [15] (setting [16]) it was -1.09 (inactive); in assay [15] (setting [17]) it was -0.386. In addition, the EGFP object count in [3] was 52. Further, the EGFP/DsRed ratio in assay [3] is 0.68 (active). Moreover, the fraction signal in assay [4] is 0.001 (inactive).
As to `CCCN(CCC)C(=O)Cc1c(-c2ccc(Cl)cc2)nc2ccc(Cl)cn12`, the nuclear beta-catenin stimulation in assay [5] (at 10 µM) is -2% (inactive); in assay [5] (stimulation, at 2 µM) it was -0.8%. Besides, the insulin secretion stimulation in assay [6] was 11.7% (inactive). In addition, the viability decrease in assay [7] was 10.8% (inactive). Also, the tube area decrease in assay [8] is -7.3% (inactive). For the same compound, the GLP1 secretion stimulation in assay [9] was -2.3% (inactive). The inhibition of viability in assay [10] was 49.5% (inactive). The viability decrease (inhibition) in assay [11] was 18% (inactive); in assay [12], 27.1% (inactive).
With `O=C(O)c1cc(Oc2ccc(C(F)(F)F)cc2Cl)ccc1[N+](=O)[O-]`, the nuclear beta-catenin stimulation in [5] (at 10 µM) was 1.4% (inactive); in assay [5] (stimulation, at 2 µM), 0.5%. In addition, the insulin secretion stimulation in [6] is 4.1% (inactive). The viability decrease in [7] was -10.9% (inactive). Further, the tube area decrease in assay [8] was 0.3% (inactive). For the same compound, in assay [9], the GLP1 secretion stimulation is 3.1% (inactive). Moreover, the inhibition of viability in assay [10] was 9.4% (inactive). In addition, the viability decrease (inhibition) in assay [11] is -9.4% (inactive); in assay [12] it was -3.5% (inactive).
With `O=C(Nc1ccc(Br)cc1)c1cc(Br)cc(Br)c1O`, the nuclear beta-catenin stimulation was 28.9% (inactive) in assay [5] (at 10 µM) and 0.4% in [5] (stimulation, at 2 µM). Moreover, the insulin secretion stimulation in assay [6] is -3% (inactive). Besides, the viability decrease in assay [7] was 98% (active). Moreover, the tube area decrease in [8] was 108% (active). Also, the GLP1 secretion stimulation in assay [9] was -3.5% (inactive). In [10], the inhibition of viability is 98.2% (active). In addition, the viability decrease (inhibition) is 94.4% (active) in assay [11] and 100% (active) in assay [12].
In the case of `O=C(O)COc1ccccc1`, the nuclear beta-catenin stimulation in assay [5] (at 10 µM) is 1.6% (inactive); in [5] (stimulation, at 2 µM), 0.3%. Besides, the insulin secretion stimulation in assay [6] was -2.7% (inactive). In addition, the viability decrease in assay [7] was -4.9% (inactive). Besides, the tube area decrease in assay [8] is -5.1% (inactive). Besides, in assay [9], the GLP1 secretion stimulation was 0.4% (inactive). Moreover, the inhibition of viability in assay [10] was -0.7% (inactive). Moreover, the viability decrease (inhibition) is -15.1% (inactive) in [11] and -15.4% (inactive) in assay [12].
As to `C=CCOC(Cn1ccnc1)c1ccc(Cl)cc1Cl` (configuration not stated), the nuclear beta-catenin stimulation in assay [5] (at 10 µM) was 4.9% (inactive); in assay [5] (stimulation, at 2 µM), 2.5%. For the same compound, the insulin secretion stimulation in [6] was 6.1% (inactive). In [7], the viability decrease is -54.8% (inactive). In addition, the tube area decrease in [8] is 6.3% (inactive). Moreover, in [9], the GLP1 secretion stimulation was 0.8% (inactive). The inhibition of viability in assay [10] was 58.1% (active). The values for the viability decrease (inhibition) in assay [11] and in [12] were 96.7% (active) and 30.1% (inactive), respectively.
With `O=C1C(I)=CC(=C(c2cc(I)c(O)c(I)c2)c2ccccc2C(=O)O)C=C1I`, the nuclear beta-catenin stimulation in [5] (at 10 µM) is 43.7% (active); in [5] (stimulation, at 2 µM), 1.8%. Further, the insulin secretion stimulation in assay [6] is -0.1% (inactive). Also, the viability decrease in assay [7] was 98.7% (active). Besides, the tube area decrease in assay [8] was 106% (active). Also, the GLP1 secretion stimulation in assay [9] was -3.3% (inactive). For the same compound, the inhibition of viability in assay [10] was 99.3% (active). The viability decrease (inhibition) in assay [11] and in assay [12] was 100% (active) each time.
